GPT2 inhibitor: inhibitors of human GPT2 alanine aminotransferase; Q8TD30; Potency, µM (titrated, usually from 57.7 µM), inactives show at the highest dose activity change, negative = inhibition, usual class: inhibitors; actives 0.25% (n = 100,000); Recombinant GPT2, coupled pyruvate oxidase/HRP Amplex Red fluorescence; note: nearly all actives have a fitted effect of over 60% in size
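GPT2 10ng/uL, a-KG 250uM, L-Ala 2mM, HEPES pH7.5 + 0.0001% Tween; 30 min RT. Then Amplex mix (PO/HRP/ThPP), 30 min RT dark, fluorescence. AOA 50uM used as positive control.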
HEK cytotox: cytotoxic compounds in HEK 293 cells; actives 6.6% (n = 94,000); HEK 293 viability, ATP luminescence (CellTiter-Glo), 48-72 h; Potency, µM (series often up to 115 µM), without a hit: at the highest dose activity change, negative = cytotoxicity, most hits filed as inhibitors; note: nearly all actives have a fitted effect of over 60% in size
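HEK 293 cells at 250 cells/well were exposed to compounds by pintool transfer for 48 or 72 hr at 37 degree Celsius, 5% CO2. Viability was read as ATP-coupled luminescence with CellTiter-Glo after 10 min at room temperature.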
hNpr1 antagonist: antagonists of human natriuretic peptide receptor Npr1 | P16066 | HEK293 hNpr1 GloSensor cGMP, ANP-stimulated luminescence | Potency, µM (series often up to 46.3 µM), inactives show top-dose activity change, negative = inhibition, most hits filed as inhibitors | actives 1.6% (n = 76,000) | AID 1347048; calls by dose curve; note: nearly all actives have a fitted effect of over 60% in size
Target sequence (P16066 whole entry, looked up): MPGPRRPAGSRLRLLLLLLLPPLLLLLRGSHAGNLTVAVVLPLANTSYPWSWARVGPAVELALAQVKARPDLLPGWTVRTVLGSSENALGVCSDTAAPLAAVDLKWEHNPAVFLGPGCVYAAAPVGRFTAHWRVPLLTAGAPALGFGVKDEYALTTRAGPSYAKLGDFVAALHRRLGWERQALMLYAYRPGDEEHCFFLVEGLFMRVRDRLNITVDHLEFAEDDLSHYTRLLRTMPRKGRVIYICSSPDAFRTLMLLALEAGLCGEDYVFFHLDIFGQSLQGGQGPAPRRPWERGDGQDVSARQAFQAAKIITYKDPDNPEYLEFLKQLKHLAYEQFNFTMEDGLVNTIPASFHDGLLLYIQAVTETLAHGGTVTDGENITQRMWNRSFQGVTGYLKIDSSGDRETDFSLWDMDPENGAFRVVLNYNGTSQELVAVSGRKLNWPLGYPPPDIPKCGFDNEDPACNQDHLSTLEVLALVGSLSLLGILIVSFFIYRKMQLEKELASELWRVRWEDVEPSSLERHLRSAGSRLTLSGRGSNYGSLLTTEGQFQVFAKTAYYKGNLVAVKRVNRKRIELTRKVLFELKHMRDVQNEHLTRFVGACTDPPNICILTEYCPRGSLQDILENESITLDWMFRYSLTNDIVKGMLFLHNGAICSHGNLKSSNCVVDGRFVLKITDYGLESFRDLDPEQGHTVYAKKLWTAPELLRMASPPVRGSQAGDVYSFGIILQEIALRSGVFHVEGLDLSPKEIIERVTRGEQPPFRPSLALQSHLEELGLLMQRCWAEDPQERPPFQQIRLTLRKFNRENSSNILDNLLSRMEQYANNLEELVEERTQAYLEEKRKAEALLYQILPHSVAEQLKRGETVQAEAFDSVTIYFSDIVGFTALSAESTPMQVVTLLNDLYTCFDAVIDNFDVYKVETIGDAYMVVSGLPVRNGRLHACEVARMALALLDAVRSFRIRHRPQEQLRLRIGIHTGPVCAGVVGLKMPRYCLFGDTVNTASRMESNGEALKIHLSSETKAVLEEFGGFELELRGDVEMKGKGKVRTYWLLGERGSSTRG
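HEK293 cells stably expressing human Npr1 and cGMP GloSensor pGS-40F, loaded 2 h with 2% GloSensor reagent, given compound 30 min at room temperature. Luminescence read before and 20 min after 0.1 nM hNppA.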
FLuc inh: blocks purified firefly luciferase enzyme activity | AID 1347043 | Potency, µM (series often up to 115 µM), usual class: inhibitors | actives 2.5% (n = 76,000) | purified P. pyralis luciferase, luminescence, biochemical | P08659; note: nearly all actives have a fitted effect of over 65% in size
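Luminescence read by CCD imager after adding enzyme (10nM final) to wells holding compound, titrated in qHTS. Substrates 10uM each D-luciferin and ATP; buffer 50mM Tris acetate pH 7.5, 10mM Mg acetate, Tween-20, BSA.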
NIH3T3 tox: cytotoxic compounds in NIH 3T3 cells. actives 4.3% (n = 94,000). NIH 3T3 viability, CellTiter-Glo ATP luminescence, 48-72 h. Potency, µM (titrated, usually from 96.7 µM), without a hit: at the highest dose activity change, negative = cytotoxicity, actives largely listed as inhibitors. AID 1345082; note: nearly all actives have a fitted effect of over 55% in size
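Cytotoxicity was measured by CellTiter-Glo ATP luminescence after 48 or 72 h compound exposure at 37 °C. Mouse NIH 3T3 fibroblasts were seeded at 400 cells/well and dosed by 23 nL pin transfer.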
An asterisk follows results filed as active; [ ] = dose if it differs, or a comment. Rows were chosen to be rich in hits. Some 10% of all compounds tested hit in one or more screens of this group. Unless noted, calls come from the whole dose curve; as a rule, active = well fitted curve in the direction sought with a large enough effect; inconclusive = small, poorly fitted or top-dose-only effect, or another doubt; inactive = no such curve, though single readings can be large; an effect the other way counts as inactive or inconclusive. % is set by controls: 0 for no effect and ±100 for the full control effect; potency is the fitted concentration of half-maximal effect.

What do the screens show for `O=C(c1cccc(Br)c1)N1CCN(c2ccnc3ccnn23)CC1`?
GPT2 inhibitor: inactive; HEK cytotox: inconclusive; NIH3T3 tox: inconclusive

How did CCOC(=O)CCNC(=O)N1CCCC(c2nc(C(C)C)no2)CCNC(=O)CC1 (stereo not drawn) do in these assays?
GPT2 inhibitor: 1%; HEK cytotox: -6%; hNpr1 antagonist: 1%; FLuc inh: inactive; NIH3T3 tox: inactive

Results for C[C@H]1CN(C(=O)C2CCCC2)C[C@@H]1c1nc(-c2ccccc2)no1 ?
GPT2 inhibitor: -11%; HEK cytotox: inconclusive; hNpr1 antagonist: -26%; FLuc inh: inconclusive; NIH3T3 tox: 32µM*

How did O=c1c2nc(N3CCC(c4ccccc4)CC3)ccc2ncn1-c1cccnc1 do in these assays?
GPT2 inhibitor: 1%[88.5 µM]; HEK cytotox: inconclusive; hNpr1 antagonist: 3%[70.6 µM]; FLuc inh: inconclusive; NIH3T3 tox: inconclusive

Results for CCn1c2c(c(=O)n1Cc1ccccc1)CCN(C(=O)c1cccnc1)C2 ?
GPT2 inhibitor: inactive; HEK cytotox: inactive; hNpr1 antagonist: 5%[70.6 µM]; FLuc inh: inactive; NIH3T3 tox: 50µM*

Results for COc1ccccc1CCNC(=O)[C@@H]1CNC[C@H]1COc1cccnc1 ?
GPT2 inhibitor: inactive; HEK cytotox: -12%; hNpr1 antagonist: 4%; FLuc inh: inactive; NIH3T3 tox: -14%

How did CCOc1ccc2c(n1)CCN(C(=O)c1ccc(C)cc1)C2 do in these assays?
GPT2 inhibitor: -1%; HEK cytotox: -8%; hNpr1 antagonist: -11%; FLuc inh: inactive; NIH3T3 tox: -20%

How did COc1cc(-c2onc(C)c2C(=O)NC2Cc3ccccc3C2)cc(OC)c1OC do in these assays?
GPT2 inhibitor: -10%; HEK cytotox: inconclusive; hNpr1 antagonist: -10%; FLuc inh: inactive; NIH3T3 tox: inconclusive

Results for Cc1ccc(-n2nc(C)c([C@@H]3C=C[C@@H](N)C3)c2C)cc1Cl ?
GPT2 inhibitor: inactive; HEK cytotox: 40µM*; hNpr1 antagonist: 3%[70.6 µM]; FLuc inh: 71µM*; NIH3T3 tox: 28µM*

What do the screens show for `Cc1ccc(C(=O)Nc2ccc3c(N4CCOCC4)ncnc3c2)cc1`?
GPT2 inhibitor: -3%; HEK cytotox: inconclusive; hNpr1 antagonist: -17%; FLuc inh: 16µM*; NIH3T3 tox: inconclusive

Results for CN(C)c1ccc(CN2CCC3(CC2)COc2ccccc2C(=O)N3)cc1 ?
GPT2 inhibitor: inactive; HEK cytotox: inconclusive; hNpr1 antagonist: 7%; FLuc inh: inactive; NIH3T3 tox: 22µM*

What do the screens show for `O=C(c1cccc2ncccc12)N1CCC2(CC1)Nc1ccccc1NC2=O`?
GPT2 inhibitor: -10%; HEK cytotox: inconclusive; hNpr1 antagonist: 2%; FLuc inh: inactive; NIH3T3 tox: -22%

How did COc1cccc(C(=O)N(C)Cc2cccc(C(F)(F)F)c2)c1 do in these assays?
GPT2 inhibitor: -15%[88.5 µM]; HEK cytotox: 89µM*; hNpr1 antagonist: 0%[70.6 µM]; FLuc inh: inactive; NIH3T3 tox: inconclusive

How did CC1CCC(Nc2ncncc2-c2nc(-c3ccccc3)no2)CC1 (stereo not drawn) do in these assays?
GPT2 inhibitor: inactive; HEK cytotox: inactive; hNpr1 antagonist: -5%; FLuc inh: inactive; NIH3T3 tox: -3%

How did COc1ccnc(-c2nnc3ccc(N(C)Cc4ccccc4)nn23)c1 do in these assays?
GPT2 inhibitor: -22%[88.5 µM]; HEK cytotox: 56µM*; hNpr1 antagonist: -10%[70.6 µM]; FLuc inh: inactive; NIH3T3 tox: inconclusive

How did O=C(O)c1cnc(-c2cc(NCc3ccccn3)nc3[nH]ccc23)c(Cl)c1 do in these assays?
GPT2 inhibitor: -15%; HEK cytotox: -31%; hNpr1 antagonist: -1%; FLuc inh: 40µM*; NIH3T3 tox: -27%
